These results are taken from PubChem BioAssay.

Calls of active or inactive are those of the source.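 How the source made its calls: active means mean z-score across replicates of 1.96 or higher in either the MELAS or the Rieske mutant cell line; inactive means the rest.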

The first test in a line: survival rescue of mitochondrial mutant cells in low glucose, primary screen, MELAS cybrids, Rieske KO mouse fibroblasts, CellTiter-Glo (AID 1508586).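 Further: test concentration not given here; z relative to plate mean and SD of compound and empty wells.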 The settings on record: MELAS cybrid survival, CellTiter-Glo 48 h, stronger effect = higher value.
For `Cn1nc(NC(=O)Cn2cc(-c3nccc4occc34)cn2)c2ccccc21`, the z-score was 0.277 (inactive).
Still for that read-out and setting: to `Cc1nn(C)cc1-c1ccnc(N2CCCN(c3ccc(F)cc3)CC2)n1` belongs -0.739; to `O=c1c2nccnc2ncn1Cc1scnc1-c1ccccc1`, -0.26 (inactive).
On to `Nc1nc(Nc2cccc(Cl)c2)sc1C(=O)c1ccc(F)cc1`, for which the z-score was 1.64 (inactive).
Consider `O=c1[nH]cnc2c1ncn2C1CCC(CO)O1` (stereo not drawn), for which the z-score is -0.36 (inactive).
Still for that read-out and setting: to `Cn1nc(C(C)(C)C)cc1NC(=O)Nc1ccc(Cl)cc1` belongs 1.19 (inactive); to `O=C1CN(c2ncnc3sccc23)CCN1Cc1cccc(F)c1`, -0.104 (inactive); to `Nc1nc(Cl)nc2c1ncn2C1CC(O)C(CO)O1` (stereo not drawn), 0.255 (inactive).
As to `CC(=O)NCCc1ccc(S(N)(=O)=O)cc1`, the z-score was 0.668 (inactive).
For `CC(C)(C)c1cn(C2CCN(C(=O)c3cnc4ccccc4n3)CC2)nn1`, the z-score was 0.15 (inactive).
Consider `Nc1nc(NCc2ccncc2)c2cn[nH]c2n1`, for which the z-score is -0.45 (inactive).
With `CN1CCN(Cc2cccc(Oc3ccccc3)c2)CC1CCO` (stereo not drawn), the z-score was -0.228 (inactive).
On the same count and under the same terms, to `Cc1ccc(CN2CCN(c3ncnc4sccc34)CC2=O)cc1` belongs -0.0356 (inactive); to `O=C(O)c1ccc(-c2ccc([N+](=O)[O-])cc2Cl)o1`, 0.0167 (inactive).
With `NC(=O)c1ccccc1-c1cccc2ccccc12`, the z-score is -0.37 (inactive).
Same read-out and setting: the same measure for `C=CCn1cc(-c2nc3c([nH]2)c(-c2cccnc2)nn3C)c(C)n1`: -1.29; for `CCN(CCc1ccccn1)C(=O)c1cc(-c2cnc(N)nc2)nc2c(C)cccc12`: -0.0572 (inactive); for `COc1ncccc1C(=O)N1CCOc2ccccc21`: 0.0792 (inactive).
For `Cc1nnc(NC(=O)NCC(c2ccccc2)c2ccccc2)s1`, the z-score is 0.623 (inactive).
`COC(=O)CN1CCN(c2ncnc3sccc23)C(C)C1=O` (stereo not drawn): the z-score is 0.221 (inactive).
For `COc1cccc(Cc2noc(-c3nccc4ccccc34)n2)c1`, the z-score was 0.324 (inactive).
Still for that read-out and setting: to `COc1ccc2c(c1)CCN(C(=O)Nc1n[nH]c(-c3ccccc3F)n1)C2` belongs -0.521.
Still for that read-out and setting: to `O=C(O)c1cnc(-c2ccccc2)[nH]1` belongs -0.137 (inactive).
As to `O=C(c1cccc(=O)[nH]1)N(Cc1cccnc1)Cc1ccc2c(c1)OCO2`, the z-score was -0.318 (inactive).
The same measure, in the same setting: to `CCN(CC)C(=O)c1c(NC(=O)c2cccs2)sc2c1CCCC2` belongs 0.194 (inactive); to `O=C(O)c1ccc(-c2ccccc2C(F)(F)F)o1`, 0.000745 (inactive); to `COc1cc(F)c(-c2nc3c(cnn3Cc3cccs3)[nH]2)c(F)c1`, -0.593 (inactive).
For the compound `CN(C)CCc1c[nH]c2ccc(CC3COC(=O)N3)cc12` (stereo not drawn), the z-score is -0.0653 (inactive).
Same read-out and setting: the same measure for `NC(N)=NC(N)=Nc1cc(C(F)(F)F)ccc1Cl`: 0.898 (inactive); for `O=C(O)CCc1c[nH]c2ccccc12`: 0.524 (inactive).
Still for that read-out and setting: to `Cn1nc(-c2cccnc2)c2[nH]c(-c3ccccc3OC(F)F)nc21` belongs -1.45 (inactive); to `Nc1ccn(C2CCC(CO)O2)c(=O)n1` (stereo not drawn), -0.101 (inactive); to `C=CCNC(=O)c1cccnc1-c1ccc(OC)c2ncccc12`, -0.163 (inactive).
The same measure, in the same setting: to `OCCCc1cn(CC2CCN(c3ncnc4nc[nH]c34)CC2)nn1` belongs 0.238 (inactive).
`O=C(O)CNC(=O)Cc1c[nH]c2ccccc12`: the z-score was -0.685 (inactive).
On the same count and under the same terms, the same measure for `CC(=O)NCC1CN(c2ccc(N3CCOCC3)c(F)c2)C(=O)O1` (stereo not drawn): -0.285 (inactive).
The same measure, in the same setting: to `CSCCC(NC(C)=O)C(=O)O` (stereo not drawn) belongs 0.71 (inactive).
As to `O=C1CN(c2ncnc3nc[nH]c23)CCN1CCc1ccccc1`, the z-score is -0.834 (inactive).
`CCn1ncc(NC(=O)Cn2cc(-c3cccc(-n4cccn4)c3)cn2)n1`: the z-score is -0.0561 (inactive).

The test is the same for the next values; noted with them: Rieske KO mouse fibroblast survival, CellTiter-Glo 72 h.
Take `Cn1nc(NC(=O)Cn2cc(-c3nccc4occc34)cn2)c2ccccc21`: the z-score is -0.242.
The same measure, in the same setting: to `Cc1nn(C)cc1-c1ccnc(N2CCCN(c3ccc(F)cc3)CC2)n1` belongs 2.39; to `O=c1c2nccnc2ncn1Cc1scnc1-c1ccccc1`, -0.294; to `Nc1nc(Nc2cccc(Cl)c2)sc1C(=O)c1ccc(F)cc1`, 0.109.
Still for that read-out and setting: to `O=c1[nH]cnc2c1ncn2C1CCC(CO)O1` (stereo not drawn) belongs 0.371; to `Cn1nc(C(C)(C)C)cc1NC(=O)Nc1ccc(Cl)cc1`, -0.375.
On the same count and under the same terms, the same measure for `O=C1CN(c2ncnc3sccc23)CCN1Cc1cccc(F)c1`: 0.0557.
`Nc1nc(Cl)nc2c1ncn2C1CC(O)C(CO)O1` (stereo not drawn) came in with a z-score of 0.0981.
Turning to `CC(=O)NCCc1ccc(S(N)(=O)=O)cc1`, the z-score was -0.256.
Turning to `CC(C)(C)c1cn(C2CCN(C(=O)c3cnc4ccccc4n3)CC2)nn1`, the z-score is -0.382.
Consider `Nc1nc(NCc2ccncc2)c2cn[nH]c2n1`, for which the z-score is -0.366.
The same measure, in the same setting: the same measure for `CN1CCN(Cc2cccc(Oc3ccccc3)c2)CC1CCO` (stereo not drawn): -0.0315.
Same read-out and setting: the same measure for `Cc1ccc(CN2CCN(c3ncnc4sccc34)CC2=O)cc1`: -0.417; for `O=C(O)c1ccc(-c2ccc([N+](=O)[O-])cc2Cl)o1`: -0.308; for `NC(=O)c1ccccc1-c1cccc2ccccc12`: 0.135.
On the same count and under the same terms, to `C=CCn1cc(-c2nc3c([nH]2)c(-c2cccnc2)nn3C)c(C)n1` belongs 2.45.
With `CCN(CCc1ccccn1)C(=O)c1cc(-c2cnc(N)nc2)nc2c(C)cccc12`, the z-score is -0.177.
As to `COc1ncccc1C(=O)N1CCOc2ccccc21`, the z-score is -0.0817.
`Cc1nnc(NC(=O)NCC(c2ccccc2)c2ccccc2)s1` registered a z-score of 1.94.
Same read-out and setting: to `COC(=O)CN1CCN(c2ncnc3sccc23)C(C)C1=O` (stereo not drawn) belongs 0.142; to `COc1cccc(Cc2noc(-c3nccc4ccccc34)n2)c1`, -0.0974; to `COc1ccc2c(c1)CCN(C(=O)Nc1n[nH]c(-c3ccccc3F)n1)C2`, 3.73.
`O=C(O)c1cnc(-c2ccccc2)[nH]1`: the z-score is -0.215.
On the same count and under the same terms, the same measure for `O=C(c1cccc(=O)[nH]1)N(Cc1cccnc1)Cc1ccc2c(c1)OCO2`: 0.234; for `CCN(CC)C(=O)c1c(NC(=O)c2cccs2)sc2c1CCCC2`: 0.0357.
Turning to `O=C(O)c1ccc(-c2ccccc2C(F)(F)F)o1`, the z-score is -0.553.
Still for that read-out and setting: the same measure for `COc1cc(F)c(-c2nc3c(cnn3Cc3cccs3)[nH]2)c(F)c1`: -0.339; for `CN(C)CCc1c[nH]c2ccc(CC3COC(=O)N3)cc12` (stereo not drawn): 0.00529.
Same read-out and setting: the same measure for `NC(N)=NC(N)=Nc1cc(C(F)(F)F)ccc1Cl`: -0.189.
As to `O=C(O)CCc1c[nH]c2ccccc12`, the z-score was -0.334.
With `Cn1nc(-c2cccnc2)c2[nH]c(-c3ccccc3OC(F)F)nc21`, the z-score was determined as 0.404.
The compound `Nc1ccn(C2CCC(CO)O2)c(=O)n1` (stereo not drawn) displayed a z-score of 0.566.
Same read-out and setting: to `C=CCNC(=O)c1cccnc1-c1ccc(OC)c2ncccc12` belongs -0.219; to `OCCCc1cn(CC2CCN(c3ncnc4nc[nH]c34)CC2)nn1`, -0.383; to `O=C(O)CNC(=O)Cc1c[nH]c2ccccc12`, -0.0302.
On the same count and under the same terms, the same measure for `CC(=O)NCC1CN(c2ccc(N3CCOCC3)c(F)c2)C(=O)O1` (stereo not drawn): 0.466.
Same read-out and setting: to `CSCCC(NC(C)=O)C(=O)O` (stereo not drawn) belongs -0.087.
In the case of `O=C1CN(c2ncnc3nc[nH]c23)CCN1CCc1ccccc1`, the z-score is -0.816.
Same read-out and setting: to `CCn1ncc(NC(=O)Cn2cc(-c3cccc(-n4cccn4)c3)cn2)n1` belongs -0.379.
